Only some compounds are listed: those with a hit (about 20% of all), similar ones and a draw of the others.
Pf growth 96h – inhibits malaria parasite growth, 96 h; P. falciparum luciferase reporter growth, 96 h; Potency, µM (highest dose often 28.7 µM), without a hit: at the highest dose activity change, negative = inhibition, hits mostly inhibitors; 6.9% of 320,000 active; also: potency is read from the fitted curve at half-maximal effect; % is scaled to controls: 0 for no effect and ±100 for the full control effect
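Parasite growth measured via integrated firefly luciferase reporter in P. falciparum. Infected erythrocytes at 2% hematocrit, 0.05% parasitemia final were treated 96 hours at 37 C under 5% CO2, and luminescence was read.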
Pf growth 48h – inhibits P. falciparum growth in the first generation, 48 h | P. falciparum luciferase growth in erythrocytes, 48 h | Potency, µM (top dose mostly 28.7 µM), for inactives: at the top dose activity change, negative = inhibition, hits mostly inhibitors | 5.9% of 310,000 active; also: potency is read from the fitted curve at half-maximal effect; % is scaled to controls: 0 for no effect and ±100 for the full control effect
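A one-generation exposure of luciferase-tagged malaria parasites in RPMI 1640/Albumax erythrocyte culture, 37 C and 5% CO2. Inhibition is inferred from decreased luminescence after adding detection reagent.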
Shiga inhibitor – Shiga toxin inhibition | Vero cells, Shiga toxin protein synthesis inhibition reporter | inhibition, % at 38.7 µM | 9.2% of 290,000 active; in the data active = inhibition mostly above about 28%, no sharp cut-off; inactive = mostly below about 43%; also: 0% is about no effect
HCMV antiviral – human cytomegalovirus inhibition; HFF cells, HCMV-luciferase reporter, 72 h; hits give low values; activity change, negative = inhibition, % at 57.5 µM; 4.5% of 410,000 active; in the data active = activity change below about -60%; inconclusive = no clear call, values can overlap the other calls; inactive = above about -39%; also: % is scaled to controls: 0 for no effect and ±100 for the full control effect
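Luciferase read-out from HCMV-luciferase-infected HFFs (MOI 1 PFU/cell) 72 h post infection at 37C; compounds added after 16 h cell attachment; activity normalized between buffer-only basal and Salinomycin (10uM) inhibitor controls.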
CHX counter – counter-screen for Shiga toxin inhibitors: cycloheximide protein synthesis inhibition; cell reporter, cycloheximide protein synthesis inhibition counterscreen; max response, %; 12% of 300,000 active; AID 2314; in the data active = max response mostly above about 13%, no sharp cut-off; inactive = mostly below about 14%; also: read at 38.3 µM for the half of the compounds with a filed dose; 0% is about no effect
The depositor's hits bear a star; u = inconclusive; x = not tested or not shown; ! = a repeat was not active. Unless noted, calls follow the shape of the dose curve; as a rule, active = well fitted inhibition curve with a large enough effect; inconclusive = small, poorly fitted or top-dose-only effect, or another doubt; inactive = no such curve, though single readings can be large or run the other way.

SMILES	Pf growth 96h	Pf growth 48h	Shiga inhibitor	HCMV antiviral	CHX counter
C=CCOC(=O)/C(=C\c1cccc2ccccc12)NC(=O)c1ccccc1	6.7%	u	22.0	-17.7	36.0*
NC(=O)C1CCN(C(=O)c2ccc3ccccc3c2)CC1	15.8%	52.1%	32.7*	-24.2	17.2*
CC(Sc1ccc(Cl)cc1)C(=O)NCC(c1ccco1)N1CCCCC1 (centres undefined)	u	u	x	-33.8	x
CC1C=CCC2C(=O)N(c3cccc(C(=O)NCc4ccccc4)c3)C(=O)C12 (centres undefined)	0.0%	-11.9%	-4.1	32.1	-4.9
CCOc1ccc(C(=O)Cc2ccccc2)cc1	x	x	x	22.1	x
Cc1ccc(CCNC(=O)NC(C)(C)C)cc1	x	66.8%	68.7*	7.6	29.9*
Cn1nnnc1SCc1ccc(C(=O)Nc2ccccc2F)cc1	-22.6%	55.8%	45.1*	45.8	32.5*
CCOC(=O)c1c(C)[nH]c(C)c1S(=O)(=O)N1CCC(C(=O)N2CCN(c3cccc(C)c3)C(C)C2)CC1 (centres undefined)	x	x	x	-94.7*	x
COc1cc2c(c(OC)c1OC)-c1ccc(O)cc1C(NC(C)=O)CC2 (centres undefined)	x	x	x	-94.9*	x
NC(=O)c1ccc(NC(=O)CS(=O)(=O)c2cn(CC(=O)N3CCCCC3)c3ccccc23)cc1	u	-15.3%	3.2	-23.5	1.9
O=C(CSCc1ccc(F)cc1)N1CCN(c2ccc(F)cc2)CC1	37.4%	1.8%	2.3	-0.6	-8.5
COc1cc(OC)c(S(=O)(=O)Nc2ccccc2N2CCCCC2)cc1NC(C)=O	9.28µM*	9.28µM*	2.2	38.1	-4.0
O=[N+]([O-])c1cccc(-c2c(-c3ccccc3)ncc3ccc(F)cc23)c1	4.65µM*	-8.4%	x	-21.1	x
COc1ccc(-n2nnnc2SCc2nc3ccccc3s2)cc1	196.5%	x	99.0*	97.7	67.6*
CCn1c2ccccc2c2cc(/C=N/NC(=O)c3ccncc3)ccc21	0.0%	23.8%	-12.8	6.0	-2.4
O=C(Nc1ccc(F)c(F)c1)c1ccc2c(c1)OCO2	2.33µM*	167.6%	100.2*	13.3	94.2*
Cc1nn(-c2ccccc2)nc1C(=O)NNC(=O)c1cccc2ccccc12	140.1%	77.7%	-6.4	1.3	-0.9
COc1ccc(CNc2ncc(-c3ccc(F)cc3)n2C)c2ccccc12	10.4µM*	u	-3.1	-84.2*	-2.1
COc1cccc(/C=C2\SC(=S)N(CCC(=O)N3CCCCC3CCO)C2=O)c1 (centres undefined)	u	u	15.6	-98.3*	25.6
Cc1c(Cl)cccc1NC(CC(=O)c1ccccc1)C(=O)O (centres undefined)	55.3%	18.8%	149.8*	8.6	69.6*
CC(=O)N1CC2([N+](=O)[O-])CN(C(C)=O)CC([N+](=O)[O-])(C1)C2(C)C	4.4%	4.6%	-8.2	-23.5	-3.5
CCOc1ccc(S(=O)(=O)N/N=C2/CC(c3ccccc3)Oc3ccccc32)cc1 (centres undefined)	u	x	32.4	25.9	29.7*
CCN(CC)S(=O)(=O)c1cccc(-c2nnc(SCCOc3ccccc3)o2)c1	-45.0%	x	27.5	-67.9*	-1.8
Cc1c(Cl)cccc1Nc1ncccc1C(=O)O	77.9%	35.4%	19.6	u	-0.9
Cc1nc(-c2cccc(F)c2)sc1CCNC(=O)c1ccc(F)c(F)c1	x	x	x	-4.2	x
SMILES	Pf growth 96h	Pf growth 48h	Shiga inhibitor	HCMV antiviral	CHX counter
COc1ccc(OC)c(CNc2ncc(-c3ccc(F)cc3)n2C)c1	14.7µM*	u	14.5	21.2	10.8
CC(=O)Nc1ccc(Sc2ccc([N+](=O)[O-])o2)cc1	x	x	x	-98.2*	x
O=C(Nc1nccs1)c1ccc(Cl)cc1[N+](=O)[O-]	57.3%	29.6%	-14.2	44.4	1.1
COc1cc2c(cc1OC)CN(Cc1cc(=O)oc3cc(C)c(C)cc13)CC2	u	u	3.7	-27.4	-1.7
CCN(C(=O)CSc1nc(-c2ccc(C(C)C)cc2)no1)c1ccccc1	x	x	x	-16.9	x
COc1ccc(/C=N/NC(=O)c2ccn[nH]2)cc1Cn1nc(C)c([N+](=O)[O-])c1C	-9.5%	5.5%	68.6*	-14.1	22.9*
COC(=O)c1c(NC(=O)CCCOc2cccc(C)c2)sc2c1C(C(=O)OC)CC2 (centres undefined)	x	x	-6.1	-27.5	4.2
COC(=O)c1ccccc1SC(CC(=O)c1ccccc1)c1ccc(F)cc1 (centres undefined)	u	u	107.3*	2.0	55.9*
C=CCn1c(SCC(=O)NCC2CCCO2)nc2scc(-c3ccccc3)c2c1=O (centres undefined)	19.4%	u	-5.2	-27.2	-1.0
CCc1ccc(NC(=S)N2CCC(NC(=O)C3CCCCC3)CC2)cc1	-23.7%	14.2%	-12.5	-10.8	-0.8
Cc1ccc(C(=O)OCC(=O)NC(C)c2ccccc2)cc1C (centres undefined)	x	x	x	-13.0	x
Cc1nn(-c2nc(-c3ccco3)cc(C(F)(F)F)n2)c(C)c1Br	-18.3%	x	-6.5	-2.4	-2.9
O=C(/C=C/Nc1ccc(S(=O)(=O)Nc2ncccn2)cc1)c1cccs1	49.5%	41.2%	55.2*	2.9	25.1*
Cc1ccc2c(c1)nc(-n1nc(C)cc1C)c1nnnn12	u	-17.0%	65.1	-37.9	12.0
Cc1[nH]c(C)c(S(=O)(=O)N2CCCCC2C)c1C(=O)N1CCCC1 (centres undefined)	-7.7%	1.7%	3.9	15.8	-1.5
c1ccc(-c2ccc(CNC3CC3)cc2)cc1	25.2%	20.0%	21.4	-80.2*	23.4*
Cc1ccc(-c2nc3c(Br)cc(C)cn3c2Cc2cccc(Cl)c2)cc1	x	x	x	92.6	x
CC(=O)N1CCN(c2ccc(NC(=O)c3cccc(C)c3)cc2)CC1	u	69.7%	x	16.6	12.8*
O=C(Cc1c[nH]c2ccccc12)NCc1ccc(Cl)cc1Cl	33.1%	22.4%	44.6*	72.2	12.0
COc1ccc(-c2cc(NC=O)c3ncc(-c4cccc(C(=O)NCCN(C)C)c4)n3c2)cn1	x	x	x	-62.6*	x
CCOC(=O)C1=CCC(c2cccc3ccccc23)N(S(=O)(=O)c2ccc(C)cc2)C1 (centres undefined)	x	x	x	-19.0	x
CCOC(=O)N1CCN(C(=O)CNC(=O)c2nn(-c3ccc(OC)cc3)c(=O)c3ccccc23)CC1	55.5%	-5.2%	20.8	47.0	17.8*
CCn1cc(C(=O)NCC(OC)OC)c(=O)c2cc(S(=O)(=O)N3CCOCC3)ccc21	u	4.9%	-2.8	u	9.4
Cn1cc(C(=O)Nc2ccc(C#N)cc2)c2ccccc2c1=O	31.4%	8.2%	-4.1	-67.4*!	9.3

Screening results (PubChem BioAssay)
